Laboratory results: the supplement of paper PMC13380429

System: Vero E6 infected with SARS-CoV-2
Assay: inhibition of SARS-CoV-2 cytopathic effect; higher = more antiviral protection, active = above 15
Conditions: 48 h

Measured: inhibition of SARS-CoV-2 cytopathic effect

Cc1c(F)cc(C(=O)NC2CC2)cc1-c1ccc(C(=O)NCC(C)(C)C)cn1 [losmapimod]
inactive: 1 nM 1.3% | 8.33 nM 0.27% | 100 nM -1.7% | 833.33 nM -4.24% | 10000 nM -5.03%

Cc1cc(/C=C/c2ccc3cc(N(C)C)ccc3[n+]2C)c(C)n1-c1ccccc1 [pyrvinium-pamoate]
inactive: 1 nM -1.06% | 8.33 nM -0.84% | 100 nM -3.02% | 833.33 nM -2.46% | 10000 nM -13.7%

Cc1cc(NC(=O)Nc2ccc(F)c(F)c2)n(-c2ccccc2)n1
inactive: 1 nM -0.5% | 8.33 nM -1.46% | 100 nM 0.29% | 833.33 nM -0.03% | 10000 nM 0.43%

Nc1ccc(C(=O)O)cc1 [potassium-p-aminobenzoate]
inactive: 1 nM -5.31% | 8.33 nM -2.38% | 100 nM -5.27% | 833.33 nM -0.2% | 10000 nM -5%

CC1=CC(=O)c2ccccc2C1=O [menadione]
inactive: 1 nM 1% | 8.33 nM 1.27% | 100 nM -0.28% | 833.33 nM -0.16% | 10000 nM -2.15%

CN1C(=O)C(Cc2c[nH]c3ccccc23)NC1=S (stereo not given) [necrostatin-1]
inactive: 1 nM 1.27% | 8.33 nM -1.34% | 100 nM 2.85% | 833.33 nM 1.03% | 10000 nM 1.43%

COc1cc(CNC(=O)CCCC/C=C/C(C)C)ccc1O [capsaicin]
inactive: 1 nM 0.65% | 8.33 nM 0.89% | 100 nM 1.27% | 833.33 nM -1.15% | 10000 nM 2.73%

Cc1cc(-n2c(=O)[nH]c(=O)n(C)c2=O)ccc1Oc1ccc(SC(F)(F)F)cc1 [toltrazuril]
inactive: 1 nM 1.91% | 8.33 nM -0.85% | 100 nM 1.02% | 833.33 nM -10.3% | 10000 nM -0.06%

CC(C)CCC[C@@H](C)[C@H]1CC[C@H]2[C@@H]3CCC4=CC(=NO)CC[C@]4(C)[C@H]3CC[C@]12C [olesoxime]
inactive: 1 nM -0.01% | 8.33 nM 0.28% | 100 nM -0.33% | 833.33 nM -0.32% | 10000 nM 3.9%

NS(=O)(=O)OC[C@@H]1C[C@@H](n2ccc3c(N[C@H]4CCc5ccccc54)ncnc32)C[C@@H]1O [pevonedistat]
inactive: 1 nM 1.08% | 8.33 nM 1.45% | 100 nM 2.73% | 833.33 nM -1.35% | 10000 nM -9.75%

CC[C@H]1[C@@H](O)[C@@H]2[C@H](CC[C@]3(C)[C@@H]([C@H](C)CCOS(=O)(=O)O)CC[C@@H]23)[C@@]2(C)CC[C@@H](O)C[C@@H]12
inactive: 1 nM 0.86% | 8.33 nM 1.92% | 100 nM -0.03% | 833.33 nM 1.94% | 10000 nM 1.9%

CCCCC/C=C\C/C=C\C/C=C\C/C=C\CCCC(=O)Nc1ccc(O)cc1
inactive: 1 nM -2.34% | 8.33 nM -1.32% | 100 nM 3.11% | 833.33 nM 0.42% | 10000 nM -4.16%

O=c1cc(N2CCOCC2)oc2c(-c3ccccc3)cccc12
inactive: 1 nM -0.31% | 8.33 nM 1.39% | 100 nM 0.59% | 833.33 nM -1.92% | 10000 nM -5.7%

C[C@H]1C[C@H]2[C@@H]3CCC4=CC(=O)C=C[C@]4(C)[C@@]3(Cl)[C@@H](O)C[C@]2(C)[C@@]1(O)C(=O)CO [beclomethasone]
inactive: 1 nM -6.12% | 8.33 nM -1.77% | 100 nM 0.28% | 833.33 nM -4.99% | 10000 nM -2.5%

NS(=O)(=O)Nc1ncnc(OCCOc2ncc(Br)cn2)c1-c1ccc(Br)cc1
inactive: 1 nM -1.74% | 8.33 nM -0.97% | 100 nM -0.65% | 833.33 nM -3.11% | 10000 nM -3.32%

O=C(NCCCN1CCOCC1)c1cnn2c(-c3ccccc3)cc(-c3ccccc3)nc12 [reversan]
inactive: 1 nM 12.1% | 8.33 nM 0.65% | 100 nM 1.42% | 833.33 nM 0.17% | 10000 nM -6.41%

CC(C(=O)O)c1ccc2c(c1)Cc1ccccc1-2 (stereo not given) [cicloprofen]
inactive: 1 nM 1% | 8.33 nM 0.42% | 100 nM 2.68% | 833.33 nM 1.95% | 10000 nM 4.16%

NC12CC3CC(CC(C3)C1)C2 [amantadine]
inactive: 1 nM 0.16% | 8.33 nM 1.94% | 100 nM 0.25% | 833.33 nM 0.33% | 10000 nM 3.28%
